An excerpt weighted towards active compounds, which were near 3.5% of everything screened.
TEAD-YAP block = TEAD-YAP interaction inhibition; HEK-TIYL cells, TEAD-Gal4/YAP UAS-luciferase luminescence; inhibition, % at 9.12 µM; 640,000 compounds, 1.4% hits; in the data active = inhibition above about 32%
GPR151 ag = activates the human receptor GPR151. PathHunter beta-arrestin GPR151 cells, luminescence. 650,000 compounds, 1% hits. activation, % at 11.2 µM. AID 1508602. Q8TDV0; in the data active = activation above about 4.9%
FBW7 act = activators of human E3 ligase FBW7; AlphaScreen FBW7–phospho-cyclin E peptide binding, activator screen; AID 1259310; Q969H0; normalized activity (activation), % at 26.1 µM; 650,000 compounds, 0.13% hits; in the data active = normalized activity above about 1.9%;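 note: purified mutant Fbw7 with reduced substrate affinity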
Target sequence (Q969H0 whole entry, looked up): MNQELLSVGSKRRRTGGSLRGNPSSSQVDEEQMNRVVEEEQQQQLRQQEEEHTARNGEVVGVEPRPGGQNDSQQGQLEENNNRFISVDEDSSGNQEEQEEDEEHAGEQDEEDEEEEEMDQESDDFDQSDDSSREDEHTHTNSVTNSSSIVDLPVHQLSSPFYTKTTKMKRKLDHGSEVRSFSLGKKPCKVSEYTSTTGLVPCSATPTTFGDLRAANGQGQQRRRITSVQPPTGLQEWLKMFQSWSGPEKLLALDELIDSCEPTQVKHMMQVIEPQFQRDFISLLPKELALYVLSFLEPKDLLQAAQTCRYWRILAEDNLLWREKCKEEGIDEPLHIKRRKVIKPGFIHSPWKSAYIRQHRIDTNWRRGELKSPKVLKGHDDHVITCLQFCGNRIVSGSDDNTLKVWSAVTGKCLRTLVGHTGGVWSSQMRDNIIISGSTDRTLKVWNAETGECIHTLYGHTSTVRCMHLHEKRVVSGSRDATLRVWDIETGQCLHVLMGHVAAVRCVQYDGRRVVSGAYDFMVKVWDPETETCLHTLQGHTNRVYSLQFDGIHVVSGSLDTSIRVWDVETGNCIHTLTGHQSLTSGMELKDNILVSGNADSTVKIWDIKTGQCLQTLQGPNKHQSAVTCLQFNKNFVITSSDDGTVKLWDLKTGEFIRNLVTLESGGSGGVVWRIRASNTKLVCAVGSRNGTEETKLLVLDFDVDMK
MITF primary = human MITF inhibition, primary screen; O75030; AlphaScreen MITF homodimerization, bead proximity signal; inhibition, % at 2.6 µM; 650,000 compounds, 0.91% hits; AID 1259374; in the data active = inhibition above about 50%
Numbers stand for hits; i = inactive; nt = not tested or not shown.

SMILES	TEAD-YAP block	GPR151 ag	FBW7 act	MITF primary
Cc1ccc(/C=C2/SC(=S)N(CCCC(=O)O)C2=O)cc1	85.9	i	i	i
c1cc(-n2cnc3c(Nc4ccc5c(c4)OCO5)nc(Nc4ccc(N5CCOCC5)cc4)nc32)cs1	41.8	i	i	i
COc1cc(C=C2C(=O)NC(=O)NC2=O)ccc1OCc1cccc(C(=O)O)c1	81	i	i	i
O=C1N=C(N2CCOCC2)S/C1=C\c1ccc(O)cc1	38.7	i	i	i
CC(=O)Oc1cccc(N2Cc3ccccc3C2=O)c1	73	i	i	i
O=C(O)c1ccc(NS(=O)(=O)c2ccc3[nH]c(=O)c(=O)[nH]c3c2)cc1	i	i	i	i
CCOc1ccc(NC(=O)Cn2cc(C(=O)c3ccccc3)c(=O)c3cc(Cl)ccc32)cc1	i	i	2.7	i
Nc1nonc1C(=O)N/N=C/c1ccc(O)cc1O	i	i	i	94.4
COc1ccc(C(=O)Nc2cc(C)ccc2O)c(OC)c1	i	i	i	i
COc1ccc(-n2nc(C(=O)NCC(=O)Nc3cc(OC)c(OC)c(OC)c3)c3ccccc3c2=O)cc1OC	49	i	i	i
CC(C)(C)c1ccc(Cn2cnc3sc4c(c3c2=O)CCCC4)cc1	62	i	i	i
CCC(C)NC(=O)c1ccc(C)cc1C (stereo unspecified)	i	i	i	i
CCN1CCN(C2CCN(Cc3ccccc3C)CC2)CC1	i	i	i	i
COc1ccc(C)cc1Cn1c(-c2nonc2N)nc2ccccc21	53	i	i	i
COc1cc(C(=O)Nc2ccc(F)cc2F)cc(OC)c1OC	i	i	i	i
CCC(C)(C)NC(=O)Cn1nnc(-c2ccc(N(C)C)cc2)n1	i	i	i	i
Cc1noc(/C=C/c2cccs2)c1S(=O)(=O)N1CCCC(C(=O)N2CCCC2)C1 (stereo unspecified)	i	i	i	i
Nc1nc(Nc2ccc3ncccc3c2)nc2c1ncn2-c1ccsc1	i	i	38	i
Cc1cc(N2CCOCC2)nc(Nc2ccc(NC(=O)COc3ccccc3)cc2)n1	80.8	i	i	i
O=C(Nc1ccc(N2CCCCC2)cc1)c1ccc(-c2ccc(F)cc2)o1	i	i	i	i
CCOc1cc(C=C2C(=O)NC(=S)NC2=O)ccc1OCC(=O)O	i	i	i	70
O=C(Nc1nc(-c2ccccc2)cs1)c1cc([N+](=O)[O-])ccc1Cl	33	i	i	i
CCCCOc1ccc(C(=O)NC(=S)Nc2ccccn2)cc1	i	i	i	i
O=C(c1c[nH]c2ccc(S(=O)(=O)N3CCOCC3)cc2c1=O)N1CCOCC1	i	i	i	i
COc1ccc(C(=O)N/N=C(/C)c2ccc(OC)cc2OC)cc1	i	i	i	i
SMILES	TEAD-YAP block	GPR151 ag	FBW7 act	MITF primary
Cc1c(-n2c(SC/C=C\Cl)nc3ccccc3c2=O)c(=O)n(-c2ccccc2)n1C	i	i	i	i
C=CC1=C(C)c2cc3[n-]c(cc4nc(cc5[n-]c(cc1n2)c(C)c5CCC(=O)O)C(CCC(=O)O)=C4C)c(C)c3C=C.[Zn+2]	nt	i	i	i
O=C(Nc1ccc2c(c1)OCCO2)c1ccc(C(=O)Nc2ccc3c(c2)OCCO3)nc1	65	i	i	i
N#Cc1c(Cl)nc(Nc2ccccc2)c(Cl)c1Cl	33.5	i	i	i
COc1cccc(-c2cc3nc(C)cc(N4CCCC4)n3n2)c1	i	i	i	i
FC(F)(F)c1cccc(CNc2ccnc(N3CCN(Cc4ccc5c(c4)OCO5)CC3)n2)c1	i	i	i	i
CCCCNC(=O)C1CCN(S(=O)(=O)N(CC(C)C)CC(C)C)CC1	i	i	i	i
COc1ccc(C(=O)N/N=C(\C)c2ccc(C#N)cc2)cc1OC	41.1	i	i	i
COc1ccccc1N1C(=O)NC(=O)/C(=C\c2ccco2)C1=O	i	i	i	62.4
CCCC(C)c1nnc(NC(=O)c2cccc(I)c2)s1 (stereo unspecified)	i	i	i	i
C=CCOC(=O)C1=C(C)Nc2nnnn2C1c1cccc(OC)c1 (stereo unspecified)	50	i	i	i
O=C(O)C1C2CC=CC2c2cc(Cl)cc3c2N1CC1CC=CC31 (stereo unspecified)	i	i	2.7	i
CSc1nsc(N/N=C/c2ccccc2)c1C#N	i	i	i	i
CCOC(CNC(=O)c1sc2ncn(CC(=O)N(CC)CC)c(=O)c2c1C)OCC	i	i	i	i
COc1ccc(/C=N/NC(=O)CCC(=O)Nc2ccc(Cl)cc2C)cc1OC	i	i	i	i
COc1ccc(S(=O)(=O)N(Cc2ccccc2)c2ccccc2C(=O)NCc2ccncc2)cc1	56.1	i	i	i
COc1ccc(N2CCN(C(=O)C(C)Oc3ccc(F)cc3)CC2)cc1 (stereo unspecified)	i	i	i	i

Screening results: PubChem, The Scripps Research Institute Molecular Screening Center
